# Screening data from PubChem BioAssay.
# L3MBTL1 block – qHTS Assay for the Inhibitors of L3MBTL1. AID 485360, 2010. AlphaScreen L3MBTL1–H3K9me1 peptide binding. Potency, µM (doses to about 57.1 µM), for inactives: at the top dose activity, negative = inhibition, usual class: inhibitors. 0.66% of 230,000 active; also: % is scaled to controls: 0 for no effect and ±100 for the full control effect; nearly all actives have a fitted effect of over 60% in size
#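 L3MBTL1 50 nM + b-AHA-H3(1-15)K9me1 75 nM, 30 min RT; compound added, 30 min RT; streptavidin donor/Ni-chelate acceptor beads 10 ug/mL each final, 30 min RT dark; AlphaScreen read.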
# APEX1 inh – qHTS Assay for Inhibitors of the Human Apurinic/apyrimidinic Endonuclease 1 (APE1). DNA repair nuclease/redox regulator APEX1 (Homo sapiens), P27695. recombinant APE1, TAMRA/BHQ-2 abasic DNA cleavage fluorescence. Potency, µM (highest dose often 65.8 µM), inactives show top-dose activity change, negative = inhibition, most hits filed as inhibitors. 0.35% of 350,000 active. AID 2517, 2012;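 also: plate controls were vehicle for no effect and reference inhibitor for full effect; nearly all actives have a fitted effect of over 55% in size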
# Target sequence (P27695 whole entry, looked up): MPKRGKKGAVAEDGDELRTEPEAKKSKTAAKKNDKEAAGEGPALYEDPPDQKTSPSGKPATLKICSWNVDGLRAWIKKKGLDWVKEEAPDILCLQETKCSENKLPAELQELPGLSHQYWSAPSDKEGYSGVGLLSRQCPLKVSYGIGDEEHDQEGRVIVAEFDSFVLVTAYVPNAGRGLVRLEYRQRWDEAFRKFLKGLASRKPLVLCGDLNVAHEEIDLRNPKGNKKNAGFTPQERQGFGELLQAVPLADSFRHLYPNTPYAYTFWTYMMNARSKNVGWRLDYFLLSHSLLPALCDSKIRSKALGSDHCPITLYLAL
#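 APE1 at 0.75 nM preincubated 15 min at room temperature with compound. Reaction then started with 50 nM double-stranded THF-abasic substrate labelled with TAMRA/BHQ-2, and 525/598 nm fluorescence read kinetically. Activity taken as third-minus-first read difference, normalized to DMSO and NSC13755 controls.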
# Pol kappa inh – qHTS for Inhibitors of Polymerase Kappa; AID 588579, 2011; DNA polymerase kappa (Homo sapiens), Q9UBT6; purified Pol kappa, fluorescent DNA synthesis assay, 10 min; 0.53% of 400,000 active; Potency, µM (titrated, usually from 107 µM), for inactives: at the highest dose activity, negative = inhibition, actives largely listed as inhibitors; also: % is scaled to controls: 0 for no effect and ±100 for the full control effect
#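 50 nM final substrate added after 15 min RT preincubation of 10 nM Pol kappa with compound; fluorescence read at 0 and 10 min.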
# POLB inh – qHTS Assay for Inhibitors of DNA Polymerase Beta | P06746 | Pol beta primer extension/strand displacement, fluorescence kinetic | Potency, µM (highest dose often 114 µM), for inactives: at the highest dose activity change, negative = inhibition, usual class: inhibitors | 1.3% of 340,000 active | AID 485314, 2010; also: % is scaled to controls: 0 for no effect and ±100 for the full control effect
#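 Kinetic readout of DNA synthesis with strand displacement by Pol beta. Compound and 10 nM enzyme sit 15 min at room temperature; 50 nM substrate starts the reaction, read immediately and at 10 min.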
# Pol iota inh – qHTS for Inhibitors of Polymerase Iota | AID 588590, 2011 | Pol iota fluorescent replication assay, 10 min | 1% of 390,000 active | DNA polymerase iota (Homo sapiens), Q9UNA4 | Potency, µM (top dose mostly 115 µM), inactives show at the highest dose activity, negative = inhibition, most hits filed as inhibitors
#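 Fluorescent replication assay read twice, at 0 min and 10 min after adding 50 nM (final) substrate. Enzyme (10 nM) and compounds were first incubated 15 min at room temperature; enzyme-free buffer wells were negative controls.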
# Pol eta inh – qHTS for Inhibitors of Polymerase Eta. AID 588591, 2011. 1.2% of 390,000 active. Potency, µM (highest dose often 114 µM), without a hit: top-dose activity change, negative = inhibition, most hits filed as inhibitors. DNA polymerase eta (Homo sapiens), Q9Y253. recombinant Pol eta, fluorescent DNA replication assay; also: % is scaled to controls: 0 for no effect and ±100 for the full control effect
#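 Fluorescent replication assay: 50 nM final substrate added after a 15 min room-temperature compound preincubation with 10 nM enzyme. Signal taken at 0 min and again at 10 min.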
# Starred values were filed as active, the others as inactive; ? = inconclusive; . = not tested or not shown; [ ] = remark or other dose. Compounds with a hit are over-represented: about 2.5% of the library has one in this group of screens. Calls follow the shape of the dose curve; as a rule, active = well fitted curve in the direction sought with a large enough effect; inconclusive = small, poorly fitted or top-dose-only effect, or another doubt; inactive = no such curve, though single readings can be large; an effect the other way counts as inactive or inconclusive. Potency is read from the fitted curve at half-maximal effect.
SMILES,L3MBTL1 block,APEX1 inh,Pol kappa inh,POLB inh,Pol iota inh,Pol eta inh
Cc1ccc(-n2c(SCc3cc(=O)n4ccsc4n3)nnc2-c2cccnc2)c(C)c1,?,?,-9.4%,17.8µM*,?,3.7%
CCc1nnc(NS(=O)(=O)c2ccc(NC(=S)NC(=O)/C=C/c3ccccc3)cc2)s1,3.5%,?,-21.1%,-8.7%,?,70.8µM*
CCOC(=O)c1c(C)[nH]c(C)c1S(=O)(=O)N(C)CC(=O)Nc1ccccc1F,.,1.8%,44.7µM*,-0.9%,50.1µM*,-9.1%
CCN1CCN(C(=O)Nc2ccccc2OC)CC1,39.8µM*,-5.7%,-7.6%,-1.0%,-5.0%,-3.9%
O=C(O)c1cccc(N2C(=O)c3ccc(Oc4ccc(Cl)cc4)cc3C2=O)c1,-9.9%,-4.4%,-25.8%,89.1µM*,56.4%,0.2%
O=C1CSC(=S)N1/N=C/c1ccc(O)c(O)c1O,1.12µM*,0.355µM*,0.708µM*,0.316µM*,-102.7%,0.708µM*
COc1ccc(CCNC(=O)c2cc3c(=O)n4ccccc4nc3n(CCCN3CCOCC3)c2=N)cc1OC,.,-4.6%,-15.0%,35.5µM*,?,-23.8%
O=C(CSc1nnc(NC(=O)C2CC(=O)N(c3ccccc3)C2)s1)NCC1CCCO1 (configuration not stated),.,11.3%,-7.2%,66.3%,2.1%,-25.7%
O=C(/C=C/c1ccco1)Nc1nc(-c2ccccn2)cs1,.,1.3%,31.6µM*,25.1µM*,?,?
CCOC(=O)CNC(=O)Nc1nnc(-c2ccc(OCC)cc2)o1,-3.5%,-1.9%,-5.2%,79.4µM*,28.5%,7.0%
O=[N+]([O-])c1cc(-c2csc(NCCc3nc4cc(C(F)(F)F)ccc4n3CCCO)n2)ccc1Cl,.,.,-0.8%,.,12.6µM*,?
CCOc1ccc(CNC(=O)c2cnc(SC)nc2CC)cc1,.,.,-3.2%[60.1 µM],?,5.1%,.
O=C(c1cccn2c(=O)c3cc(Cl)ccc3nc12)N1CCN(c2ccccc2F)CC1,.,.,-9.8%[60.1 µM],36.8%,14.4%,-3.8%
CCC(=O)OC1(C)C(=O)C=C2C=C(c3ccsc3)OC=C2C1=O (configuration not stated),.,?,50.1µM*,50.1µM*,17.8µM*,50.1µM*
COc1ccc2c(c1OC)C(=O)O[C@H]2C1c2c(cc3c(c2OC)OCO3)CCN1C (some centres not stated),.,-2.9%,-11.8%[60.1 µM],.,.,.
Oc1ccc2ccccc2c1SSc1c(O)ccc2ccccc12,.,.,-0.2%[60.1 µM],.,.,.
COc1ccc(C2COc3cc(O)ccc3C2)c(OC)c1O (configuration not stated),.,.,8.7%,.,79.4µM*,-0.5%
CCc1nnc(NS(=O)(=O)c2ccc(N3C(=O)C4CC=C(Cl)CC4C3=O)cc2)s1 (configuration not stated),.,4.0%,-17.4%,26.8%,?,44.7µM*
CC(=O)N1CCc2cc(CNC(=O)Nc3cc(Cl)ccc3C)ccc21,.,.,-4.3%[60.1 µM],28.2µM*,11.8%,-10.1%
CNC1CCc2cc(OC)c(OC)c(OC)c2-c2ccc(OC)c(=O)cc21 (configuration not stated),.,.,-0.2%[19.4 µM],.,.,.
O=C(N/N=C/c1ccc2c(c1)OCO2)/C(=C/c1ccc2c(c1)OCO2)NC(=O)c1ccccc1,-4.7%,-5.7%,-6.4%,5.4%,-6.0%,?
COc1ccccc1CNC(=O)CCNS(=O)(=O)c1ccc2[nH]c(=O)oc2c1,.,69.7%,-23.7%,?,-20.6%,79.4µM*
O=c1c(-c2ccc(O)cc2O)coc2cc(O)cc(O)c12,-12.8%,?,?,31.6µM*,?,?
Cc1ccc(-c2cc(C(=O)NN3CCOCC3)c3cc(Br)ccc3n2)o1,-4.7%,-3.0%,-12.5%,?,12.8%,0.0%
COc1cccc(/C=N/Nc2nccnc2Cl)c1O,?,-5.0%,-5.6%,-14.5%,11.1%,-18.4%
SMILES,L3MBTL1 block,APEX1 inh,Pol kappa inh,POLB inh,Pol iota inh,Pol eta inh
O=C(COC(=O)c1ccccc1NCCO)Nc1cccc(S(=O)(=O)NC2=NCCCCC2)c1,?,-27.4%,?,.,39.8µM*,?
COc1ccccc1CNC(=O)C1CCN(C2=NS(=O)(=O)C(c3ccc(C)c(C)c3)=C2C)CC1,.,.,-2.4%[60.1 µM],?,89.1µM*,-2.8%
CC(NC(=O)/C(=C/c1ccc(OC(F)F)cc1)c1ccccc1)c1ccccc1 (configuration not stated),13.9%,-1.0%,-21.0%,-21.2%,20.4%,-17.6%
O=S(=O)(Nc1nc2c(s1)CCCC2)c1ccc2ccccc2c1,.,-5.6%,-8.5%,0.6%,-5.5%,-13.3%
CN(C)c1ccc(-c2ccc3ncnc(-n4ccnc4)c3c2)cc1,.,-6.5%,1.8%[60.1 µM],.,.,.
CCn1c(C(=O)NCc2ccccc2C)cc2oc3ccccc3c21,.,.,-15.6%,-0.2%,-8.4%,.
CCOc1ccc(C(=O)c2ccc(O)c(O)c2O)cc1,.,?,3.55µM*,.,.,.
Cc1nc2oc3c(NCc4ccccc4)ncnc3c2c2c1COC(C)(C)C2,.,12.7%,-6.1%,7.7%,19.5%,14.1µM*
CCOC(=O)C1=C(O)/C(=C/c2ccc(CNC(=O)C(=O)Nc3ccc(C)cc3)o2)N=C1C,.,0.7%,-19.6%,?,-13.6%,?
CCCCc1nc(NCCNC(=O)c2ccco2)c(C#N)c2c1CSC(C)(C)C2,.,21.0%,?,3.9%,?,89.1µM*
CC(C)S(=O)(=O)c1nsc2nc(=O)c(/C=C3\C=Nc4ccccc43)c(N)n12,-2.2%,?,?,39.8µM*,-11.9%,31.6µM*
O=C(Nc1ccc(Cl)cc1Cl)[C@@H]1CC=C[C@@H]2CCN(Cc3ccccc3)C(=O)[C@@H]21,.,.,-6.4%,.,4.7%,.
O=C(Nc1cc(C2CC2)nn1-c1ccccc1)c1ccc(F)cc1,7.2%,22.1%,?,.,-0.5%,-18.0%
Cc1cc(C)cc(N2CCn3c2nc2c3c(=O)n(Cc3c(F)cccc3Cl)c(=O)n2C)c1,.,.,2.8%,-1.4%,-1.9%,-2.7%
CCC(Nc1ncnc2ccc(-c3c(C)noc3C)cc12)c1ccccc1 (configuration not stated),.,12.7%,.,.,.,.
O=C(O)COn1c(-c2ccccc2)nc2ccc(Cl)cc21,7.6%,1.1%,-9.0%,-2.4%,14.7%,-13.5%
CCOC(=O)C1CCN(C(=O)c2ccc(N3CCCC3=O)cc2)CC1,0.9%,4.8%,-10.3%,.,12.0%,-15.2%
O=[N+]([O-])c1ccc(CN2CC(N3CCC(Cc4ccccc4)CC3)CS2(=O)=O)cc1 (configuration not stated),.,.,.,.,.,-27.9%
O=C1NN(c2ccccc2)C(=O)/C1=C\c1cccn1-c1ccc(Cl)c([N+](=O)[O-])c1,.,1.6%,?,?,?,20µM*
